Screening results: PubChem, The Scripps Research Institute Molecular Screening Center
TEAD-YAP block – TEAD-YAP interaction inhibition. inhibition, % at 9.12 µM. 640,000 tested, 1.4% active. HEK-TIYL cells, TEAD-Gal4/YAP UAS-luciferase luminescence; in the data active = inhibition above about 32%;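 also: 0% = median of test compound wells and 100% = reference inhibitor wells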
GPR151 ag – activators of human GPR151; Q8TDV0; PathHunter beta-arrestin GPR151 cells, luminescence; activation, % at 11.2 µM; 650,000 tested, 1% active; AID 1508602; in the data active = activation above about 4.9%;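 also: 0% = median of compound wells and 100% = cells with positive control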
Target sequence (Q8TDV0 whole entry, looked up): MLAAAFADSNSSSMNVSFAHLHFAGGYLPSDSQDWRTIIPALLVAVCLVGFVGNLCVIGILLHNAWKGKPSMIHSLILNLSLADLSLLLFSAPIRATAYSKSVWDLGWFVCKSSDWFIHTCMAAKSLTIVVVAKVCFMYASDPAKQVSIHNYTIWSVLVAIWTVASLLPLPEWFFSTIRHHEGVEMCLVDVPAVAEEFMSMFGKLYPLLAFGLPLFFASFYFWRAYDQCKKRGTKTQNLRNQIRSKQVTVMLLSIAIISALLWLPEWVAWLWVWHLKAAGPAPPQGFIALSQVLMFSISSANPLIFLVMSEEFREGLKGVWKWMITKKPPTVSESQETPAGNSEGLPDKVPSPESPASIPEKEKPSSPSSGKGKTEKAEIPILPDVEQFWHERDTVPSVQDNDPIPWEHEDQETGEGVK
MITF primary – inhibitors of human MITF; AlphaScreen MITF homodimerization, bead proximity signal; inhibition, % at 2.6 µM; 650,000 tested, 0.91% active; AID 1259374; in the data active = inhibition above about 50%;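 also: 0% = vehicle wells with protein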
FBW7 act – activators of human E3 ligase FBW7; Q969H0; AlphaScreen FBW7–phospho-cyclin E peptide binding, activator screen; normalized activity (activation), % at 26.1 µM; 650,000 tested, 0.13% active; in the data active = normalized activity above about 1.9%;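 also: purified mutant Fbw7 with reduced substrate affinity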
GPR151 confirm – confirmation of human GPR151 activators; shares compounds with GPR151 ag; GPR151 PathHunter beta-arrestin cells, luminescence, 90 min; % of EA-reagent control over plate median; activation, % at 11.2 µM; 6,700 tested, under 10 active;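 active = mean percent activation across replicates above the confirmation screen cutoff of 4.91%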
GPR119 counter – counter-screen for GPR151 activators: effect on human GPR119; shares compounds with GPR151 ag; GPR119 PathHunter beta-arrestin cells, luminescence, 90 min; 0 = compound-well median, 100 = enzyme-acceptor control; activation, % at 11.2 µM; 6,700 tested, 0.3% active;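 active = mean percent activation in the counterscreen above 29.09%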;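 also: counterscreen on off-target GPR119 to flag nonselective hits from the GPR151 activator screen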
* hit, by the source's call. An excerpt weighted towards active compounds, which were near 3.5% of everything screened.

O=C1CN(S(=O)(=O)c2cccc(Cl)c2Cl)c2ccccc2N1 was read as TEAD-YAP block -8.3, GPR151 ag 6.8*, MITF primary -1.8, FBW7 act 0.0, GPR151 confirm 1.4 and GPR119 counter 1.4.
Screening CC(C)n1cc(/C=C2/NC(=O)N(Cc3ccccc3F)C2=O)c2ccccc21 returned TEAD-YAP block 6.3, GPR151 ag 1.8, MITF primary 12.8 and FBW7 act 0.1.
Screening COc1cc([N+](=O)[O-])c(N2CCOCC2)c([N+](=O)[O-])c1OC returned TEAD-YAP block -3.6, GPR151 ag 5.4*, MITF primary -4.4, FBW7 act -0.1, GPR151 confirm -0.3 and GPR119 counter 0.2.
Cc1ncc(CN2CCC3(CC2)NC(=O)c2ccccc2O3)n1C was read as TEAD-YAP block 5.2, GPR151 ag 4.9*, MITF primary 23.3, FBW7 act 0.2, GPR151 confirm 0.3 and GPR119 counter -3.8.
`CCc1ccc2occ(CC(=O)Nc3ccc(C(=O)OC)cc3)c2c1` gave TEAD-YAP block 1.9, GPR151 ag -1.4, MITF primary -12.5 and FBW7 act -0.3.
Screening O=C(O)c1ccc(NC(=O)c2ccccc2C(=O)O)cc1 returned TEAD-YAP block 1.1, GPR151 ag 0.7, MITF primary -3.8 and FBW7 act -0.2.
`CC(C)(C)CC(=O)Nc1ccccc1[N+](=O)[O-]` gave TEAD-YAP block -5.5, GPR151 ag 7.0*, MITF primary 0.7, FBW7 act 0.0, GPR151 confirm 0.4 and GPR119 counter 3.5.
For CCOC(=O)c1c(N)c(C#N)cn1-c1ccccc1 the results were TEAD-YAP block -12.2, GPR151 ag 8.6*, MITF primary 10.4, FBW7 act 0.0, GPR151 confirm -0.6 and GPR119 counter -9.5.
For CCc1ccc(OCC(=O)N(Cc2nc(-c3ccccc3)no2)C(C)C)cc1 the results were TEAD-YAP block -2.5, GPR151 ag -0.5, MITF primary -0.8 and FBW7 act -0.1.
Screening Cc1ccc(C)c(CN2CCc3nnc(C(C)NC(=O)C4CCN(C)CC4)n3CC2)c1 (centres undefined) returned TEAD-YAP block 1.4, GPR151 ag 0.4, MITF primary 6.1 and FBW7 act 1.1.
For CCOC(=O)CSC1=C(C#N)C(=O)NC(c2ccc(OC)cc2)S1 (centres undefined) the results were TEAD-YAP block -3.1, GPR151 ag 0.3, MITF primary -1.9 and FBW7 act -0.1.
`O=C(NC1(C(F)(F)F)NC(=O)N(c2ccc(F)cc2)C1=O)c1ccncc1` (centres undefined) gave TEAD-YAP block 4.6, GPR151 ag 12.8*, MITF primary -1.9, FBW7 act 0.2, GPR151 confirm 0.6 and GPR119 counter 7.0.
Screening C=CCOc1ccccc1/C=N/NC(=O)c1cccc(I)c1 returned TEAD-YAP block -7.0, GPR151 ag 10.7*, MITF primary -6.9, FBW7 act -0.1, GPR151 confirm 0.3 and GPR119 counter 0.7.
COc1cc(OC)c(C(=O)Nc2ccccc2Br)cc1OC was read as TEAD-YAP block -6.7, GPR151 ag -0.9, MITF primary 8.9 and FBW7 act 0.4.
`S=C(NCCN1CCOCC1)Nc1cccc2cnccc12` gave TEAD-YAP block -8.4, GPR151 ag -0.5, MITF primary -10.9 and FBW7 act -0.3.
For CCn1c(SCC(=O)Nc2cc(OC)cc(OC)c2)nnc1-c1cccs1 the results were TEAD-YAP block 18.2, GPR151 ag 5.5*, MITF primary -0.6, FBW7 act 1.0, GPR151 confirm 0.1 and GPR119 counter -0.4.
Nc1cccc(-c2nc3ccc(Cc4ccc5nc(-c6cccc(N)c6)[nH]c5c4)cc3[nH]2)c1 was read as TEAD-YAP block 9.9, GPR151 ag 7.0*, MITF primary 4.8, FBW7 act -0.1, GPR151 confirm 0.4 and GPR119 counter 14.1.
`O=C(NCc1cccnc1)c1cccc(Nc2cnccn2)c1` gave TEAD-YAP block 11.9, GPR151 ag 0.5, MITF primary -4.9 and FBW7 act -0.1.
`COc1cccc(-n2c(SCC(=O)Nc3cc(OC)ccc3OC)nc3n[nH]c(C)c3c2=N)c1` gave TEAD-YAP block 1.3, GPR151 ag -0.3, MITF primary 28.8 and FBW7 act 0.1.
For O=C(c1ccc2cncc(-c3cc4ccccc4o3)c2n1)N1CCOCC1 the results were TEAD-YAP block 22.8, GPR151 ag 1.2, MITF primary 18.1 and FBW7 act -0.7.
Screening C=CCNC(=O)C(=O)NCC1OCCCN1S(=O)(=O)c1ccc(F)cc1C (centres undefined) returned TEAD-YAP block -2.8, GPR151 ag 7.3*, MITF primary -0.3, FBW7 act 0.0, GPR151 confirm 0.4 and GPR119 counter -6.3.
`CCCCCCSc1nc2sc3c(c2c(=O)n1-c1ccc(OC)cc1)CC(C)(C)OC3` gave TEAD-YAP block 3.0, GPR151 ag 9.7*, MITF primary -5.6, FBW7 act -0.1, GPR151 confirm 1.4 and GPR119 counter 16.0.
Screening O=C(c1ccco1)N1CCC(c2nc3c(nnn3Cc3ccccc3Cl)c(=O)[nH]2)CC1 returned TEAD-YAP block 8.5, GPR151 ag 5.7*, MITF primary 5.0, FBW7 act 0.7, GPR151 confirm 1.3 and GPR119 counter 13.1.
Cc1cccc(NC(=O)CSc2nc3n[nH]c(C)c3c(=N)n2-c2ccc(Br)cc2)c1 was read as TEAD-YAP block 2.9, GPR151 ag 5.8*, MITF primary 2.8, FBW7 act -0.4, GPR151 confirm -0.1 and GPR119 counter 5.4.
O=C(COc1ccccc1)Nc1ccc(N2CCC(NCc3n[nH]c4c3CCC4)CC2)cc1 was read as TEAD-YAP block -4.2, GPR151 ag 0.3, MITF primary -5.4 and FBW7 act -0.3.
For O=C(Nc1ccccn1)c1ccccc1Cl the results were TEAD-YAP block -21.1, GPR151 ag 6.0*, MITF primary -2.0, FBW7 act -0.1, GPR151 confirm -1.4 and GPR119 counter -17.1.
For CCOC(=O)c1sc2nc(SCC(=O)c3ccc(Cl)cc3)n(Cc3ccc(F)cc3)c(=O)c2c1C the results were TEAD-YAP block -4.7, GPR151 ag 1.4, MITF primary 0.3 and FBW7 act 0.1.
`CCN(CC)S(=O)(=O)c1ccc(OC)c(NS(=O)(=O)c2cccc([N+](=O)[O-])c2)c1` gave TEAD-YAP block -0.3, GPR151 ag 6.2*, MITF primary 24.3, FBW7 act 0.1, GPR151 confirm 0.3 and GPR119 counter 4.3.
Cc1nnc(N/N=C/c2cc(C)n(-c3ccc(F)cc3)c2C)n1N was read as TEAD-YAP block 9.7, GPR151 ag 6.3*, MITF primary 0.1, FBW7 act -0.5, GPR151 confirm -0.6 and GPR119 counter -14.4.
Cc1ccc(NC(=O)N2CCCC2C(=O)Nc2cc(C)cc(C)c2)cc1 (centres undefined) was read as TEAD-YAP block 4.3, GPR151 ag 1.2, MITF primary 5.8 and FBW7 act 0.0.
